Some test systems named below: DU-145 prostate; K-562 leukemia; MALME-3M melanoma; MDA-MB-231 breast; RXF 393 renal; SF-268 CNS; SF-295 CNS; SF-539 CNS; UACC-257 melanoma; M14 melanoma.
Common to all, as to test: NCI-60 one-dose screen, 48 h (100 = growth as untreated, 0 = no growth, -100 = all killed)
Common to all, as to details: 10 µM unless noted

The panel holds about 83,000 compounds, 20% with a hit somewhere; the sample as a whole holds those more often.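 Activity criterion: percent growth below 10, measured after cells in 96-well plates were exposed to a single compound concentration for 48 hours.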 Values without a mark were called inactive. Activity calls are given as the source filed them.

Regarding `COc1ccc(C2c3sc4c(C)cccc4c3Oc3nc(CC(=O)Nc4ccccc4)[nH]c(=O)c32)cc1` (stereo not given), the growth in the experiment on DU-145 prostate is 83.7%; with K-562 leukemia it was 52.1%; with MALME-3M melanoma it was 98%; in the experiment with MDA-MB-231 breast it was 69.8%; in the experiment on RXF 393 renal it was 8.26% (active); in the experiment with SF-268 CNS, 77.4%. In addition, the growth in the experiment with SF-295 CNS is 83.1%; in the experiment on SF-539 CNS it was 86.9%; in the experiment with UACC-257 melanoma it was 94.9%; with M14 melanoma, 89%.

For the molecule `COc1cc(-c2nn(C(C)(C)C)cc2-c2ccnc(NCCCNS(=O)(=O)c3ccc(C)cc3)n2)ccc1Cl`, the growth in the experiment on DU-145 prostate was 74%; in the experiment on K-562 leukemia, 57.7%; in the experiment with MALME-3M melanoma, 94.4%; in the experiment with MDA-MB-231 breast, 58.4%; with RXF 393 renal, 4.95% (active); with SF-268 CNS, 63.9%. Besides, the growth in the experiment with SF-295 CNS is 88%; with SF-539 CNS, 91.3%; in the experiment with UACC-257 melanoma it was 94.6%; in the experiment with M14 melanoma, 90.5%.

For the molecule `CCOC(=O)c1c(Nc2ccccc2)nn2c(-c3cccs3)ccnc12`, the growth is 84.7% with DU-145 prostate; 59% with K-562 leukemia; 88.7% in the experiment with MALME-3M melanoma; 81.3% in the experiment on MDA-MB-231 breast; -6.08% (active) with RXF 393 renal; 91.4% with SF-268 CNS. The growth in the experiment with SF-295 CNS is 84.1%; with SF-539 CNS, 84.1%; with UACC-257 melanoma, 108%; in the experiment with M14 melanoma, 91.6%.

With `COc1ccc(-c2nc3ccc(-c4nnc(SCC(=O)Nc5ccc(C(=O)/C=C/c6ccc(Cl)cc6)cc5)o4)cc3[nH]2)cc1`, the growth is 104% in the experiment on DU-145 prostate; 93.9% in the experiment on K-562 leukemia; 96.1% in the experiment on MALME-3M melanoma; 94.8% in the experiment with MDA-MB-231 breast; 98.2% in the experiment with RXF 393 renal; 94.9% with SF-268 CNS. The growth is 95.9% with SF-295 CNS, 87.1% in the experiment on SF-539 CNS, 107% with UACC-257 melanoma and 105% with M14 melanoma.

For `NS(=O)(=O)c1ccc(Nc2nc(SCC(=O)c3ccc(Cl)cc3)nc3c2CCCC3)cc1`, the growth with DU-145 prostate is 41.1%; in the experiment on K-562 leukemia, 27.9%; in the experiment with MALME-3M melanoma, 66.6%; in the experiment on MDA-MB-231 breast it was 49.6%; with RXF 393 renal, 35.6%; with SF-268 CNS, 62.2%. Moreover, the growth in the experiment with SF-295 CNS is 50.3%; in the experiment with SF-539 CNS, 62.3%; with UACC-257 melanoma it was 62.3%; in the experiment with M14 melanoma, 59.6%.

Consider `C=C=COc1cccc(/C(N)=N/C(N)=N/c2nc3ccccc3s2)c1`, for which the growth in the experiment with DU-145 prostate is 101%; in the experiment on K-562 leukemia it was 23.5%; with MALME-3M melanoma it was 93%; with MDA-MB-231 breast, 76.2%; in the experiment with RXF 393 renal, 104%; in the experiment with SF-268 CNS, 78.1%. Further, the growth in the experiment with SF-295 CNS was 110%; in the experiment on SF-539 CNS it was 70.4%; in the experiment with UACC-257 melanoma it was 104%; in the experiment on M14 melanoma, 67.9%.

For `Cc1ccc(-c2cc3nc(C(Cl)Cl)nc(C)n3n2)cc1`, the growth was 96.8% in the experiment with DU-145 prostate; 112% in the experiment with K-562 leukemia; 105% in the experiment on MALME-3M melanoma; 87% in the experiment on MDA-MB-231 breast; 118% in the experiment with RXF 393 renal; 106% in the experiment on SF-268 CNS. Also, the growth in the experiment on SF-295 CNS is 108%; in the experiment on SF-539 CNS it was 97.8%; in the experiment with UACC-257 melanoma, 112%; with M14 melanoma, 106%.

Take `COc1cc2oc(-c3cccc(N)c3)cc(=O)c2c(OC)c1OC`: the growth in the experiment with DU-145 prostate is 108%; with K-562 leukemia, 107%; in the experiment with MALME-3M melanoma, 101%; with MDA-MB-231 breast, 100%; in the experiment on RXF 393 renal, 117%; in the experiment with SF-268 CNS it was 104%. The growth was 93.4% in the experiment with SF-295 CNS, 99.6% with SF-539 CNS, 119% in the experiment on UACC-257 melanoma and 111% in the experiment with M14 melanoma.

On to `C=CC(=O)N1CC=C(c2cc3c(N[C@H](C)c4ccccc4)ncnc3[nH]2)CC1`, for which the growth in the experiment with DU-145 prostate was 40.3%; in the experiment with K-562 leukemia it was 84.2%; in the experiment on MALME-3M melanoma, 104%; in the experiment with MDA-MB-231 breast it was 47.8%; in the experiment with RXF 393 renal, -27.6% (active); in the experiment with SF-268 CNS, 63.4%. For the same molecule, the growth in the experiment with SF-295 CNS was 79%; in the experiment on SF-539 CNS it was 60.1%; in the experiment with UACC-257 melanoma, 102%; in the experiment on M14 melanoma, 100%.

Consider `CCCn1cnc2c(c1=N)C(c1ccc(Cl)cc1)c1sc3c(CC)cccc3c1O2` (stereo not given), for which the growth with DU-145 prostate was 13.7%; in the experiment with K-562 leukemia it was 11.3%; in the experiment on MALME-3M melanoma, 55.6%; in the experiment on MDA-MB-231 breast it was 30.8%; with RXF 393 renal, -22.5% (active); in the experiment on SF-268 CNS it was 45.4%. In addition, the growth in the experiment on SF-295 CNS is -12.8% (active); in the experiment on SF-539 CNS it was -19.7% (active); in the experiment on UACC-257 melanoma it was 83.9%; in the experiment on M14 melanoma, 2.63% (active).

`Cc1ccc(S(=O)(=O)NCCNc2nc(Nc3ccc(N4CCN(C)CC4)cc3)nc3ccsc23)cc1`: the growth in the experiment on DU-145 prostate was 102%; with K-562 leukemia, 0.196% (active); in the experiment with MALME-3M melanoma, 117%; with MDA-MB-231 breast it was 109%; in the experiment on RXF 393 renal it was 70%; with SF-268 CNS, 74.9%. The growth in the experiment on SF-295 CNS is 98.2%; in the experiment on SF-539 CNS, 94.9%; in the experiment on UACC-257 melanoma it was 107%; with M14 melanoma it was 106%.

In the case of `N#Cc1cccc(/C(N)=N/C(N)=N/c2nc3ccccc3s2)c1`, the growth with DU-145 prostate is 17.5%; in the experiment on K-562 leukemia, 12.7%; in the experiment on MALME-3M melanoma, 59.3%; in the experiment on MDA-MB-231 breast, 37.3%; with RXF 393 renal it was 13%; with SF-268 CNS it was 56.5%. Further, the growth is 1.87% (active) in the experiment on SF-295 CNS, 4.08% (active) with SF-539 CNS, 90.6% in the experiment with UACC-257 melanoma and 20.8% in the experiment with M14 melanoma.

On to `C=C(C)[C@@H]1CC[C@]2(COC)CC[C@]3(C)[C@H](CC[C@@H]4[C@@]5(C)CCCNC(C)(C)[C@@H]5CC[C@]43C)[C@@H]12`, for which the growth was 57.9% with DU-145 prostate; -47.7% (active) in the experiment with K-562 leukemia; -4.67% (active) in the experiment on MALME-3M melanoma; 62.8% in the experiment with MDA-MB-231 breast; -4.43% (active) with RXF 393 renal; 78.9% in the experiment on SF-268 CNS. In addition, the growth with SF-295 CNS is 58.3%; with SF-539 CNS it was 51.7%; in the experiment on UACC-257 melanoma, 13.3%; in the experiment with M14 melanoma, -39.4% (active).

(Values after PubChem BioAssay (NCI).)
